# The list is not random: actives were taken first. Their share in the collection is about 4.7%.
# TRHR agonist-1: TRH receptor (human) agonism | 360,000 compounds, 0.18% hits | TRHR cells, calcium flux fluo-8, FDSS agonist mode | activation, % at 2 µM | P34981; also: 0% is about no effect
# Target sequence (P34981 whole entry, looked up): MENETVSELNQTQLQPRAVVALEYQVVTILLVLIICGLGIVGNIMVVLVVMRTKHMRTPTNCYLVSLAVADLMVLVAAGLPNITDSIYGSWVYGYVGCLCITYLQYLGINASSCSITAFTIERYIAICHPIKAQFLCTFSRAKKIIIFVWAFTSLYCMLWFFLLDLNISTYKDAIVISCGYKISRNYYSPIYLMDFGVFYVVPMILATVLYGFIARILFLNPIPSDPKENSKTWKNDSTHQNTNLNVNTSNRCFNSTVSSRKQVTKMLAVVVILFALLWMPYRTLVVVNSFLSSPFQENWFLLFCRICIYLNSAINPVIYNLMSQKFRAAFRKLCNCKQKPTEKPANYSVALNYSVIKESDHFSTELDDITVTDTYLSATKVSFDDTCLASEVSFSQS
#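 TRHR-expressing cells, plated overnight in medium with 10% serum, were loaded with fluo-8 calcium dye at room temperature. After a 10 s baseline, library compound was pin-added and calcium release was recorded kinetically (ex 480/em 530) as agonist response.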
# TRHR enhancer-1: allosterically enhances the human TRH receptor; TRHR cells, fluo-8 calcium fluorescence, EC20 TRH enhancement; 360,000 compounds, 0.66% hits; AID 493056; enhancement, % at 2 µM; in the data active = enhancement above about 30%; also: 0% is about no effect
#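 Enhancer read-out: after compound pinning and an initial kinetic agonist-mode read, an EC20 of TRH (10 nM final) was injected and fluo-8 calcium signal (Ex 480/Em 530) followed at 1 s/cycle for 100 cycles in TRHR-expressing cells.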
# D1 antag: antagonists of human D1 dopamine receptor; AID 504652; HEK293 TREx D1 cells, calcium flux, dopamine EC80; active compounds read low; P21728; activity change, negative = inhibition, % at 10 µM; 360,000 compounds, 3.2% hits; in the data active = activity change below about -30%; also: % is scaled to controls: 0 for no effect and ±100 for the full control effect
#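 Calcium flux readout: force-coupled, inducible Hek293 Trex D1 line, cells induced overnight at 30 C with tetracycline, dye-loaded 30–90 min at RT. Antagonism scored against EC80 dopamine challenge given 180 s after compound.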
# D1 ag: human D1 receptor agonism | P21728 | HEK293 T-REx D1 cells, calcium flux, agonist mode | activation, % at 2 µM | 360,000 compounds, 1% hits; also: 0% is about no effect
#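 Inducible HEK293 T-REx D1 cells, force-coupled to calcium signalling, were plated at 4000 cells/well with tetracycline and held overnight at 30 C. After no-wash calcium dye loading, compound-evoked calcium rise over 180 s flagged agonists.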
# D1 PAM: human D1 dopamine receptor positive modulation; P21728; HEK293 TREx D1 cells, calcium flux, dopamine EC20 potentiation; potentiation, % at 10 µM; 360,000 compounds, 0.036% hits; in the data active = potentiation above about 30%; also: 0% is about no effect
# TRHR enhancer-2: confirmation of human TRH receptor allosteric enhancers; shares compounds with TRHR enhancer-1; TRH receptor cell assay, enhancer confirmation qHTS; activity change, negative = inhibition, % at 46.1 µM; 970 tested, under 10 active; active = well fitted curve in the direction sought with a large enough effect; inconclusive = small, poorly fitted or top-dose-only effect, or another doubt; inactive = no such curve, though single readings can be large; an effect the other way counts as inactive or inconclusive;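 also: compound effect scored on response to added TRH at EC20 of 10 nM; 0% is about no effect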
# TRHR agonist-2: confirmation of human TRH receptor agonists; AID 493078; 970 compounds, 8% hits; Potency, µM (series often up to 46.1 µM), for the others: top-dose activation, hits mostly activators; TRHR-expressing cells, agonist activation read-out; shares compounds with TRHR enhancer-1; active = well fitted curve in the direction sought with a large enough effect; inconclusive = small, poorly fitted or top-dose-only effect, or another doubt; inactive = no such curve, though single readings can be large; an effect the other way counts as inactive or inconclusive; also: potency is read from the fitted curve at half-maximal effect; 0% is about no effect; nearly all actives have a fitted effect of over 75% in size
# Numbers without * were called inactive; u = inconclusive; x = no result given. Rule as the data show it, unless noted: active = activation above about 30%; inactive = the rest.
SMILES,TRHR agonist-1,TRHR enhancer-1,D1 antag,D1 ag,D1 PAM,TRHR enhancer-2,TRHR agonist-2
Cc1cccc(N(C(=O)c2csnn2)C(C(=O)NC2CCCCC2)c2ccncc2)c1 (configuration not stated),0,54*,12,0,-2,-9,1%
COC(=O)C1=C(C(=O)c2ccccc2)C(c2ccccc2)n2nnnc2N1 (configuration not stated),1,62*,1,3,-5,1,-1%
Cc1cccc(C(=O)Oc2ccccc2C(=O)N2CCOCC2)c1,0,52*,6,4,0,-1,1%
CCC(=O)NC1=C(NC(C)c2ccccc2)C(=O)c2ccccc2C1=O (configuration not stated),0,50*,5,3,5,-5,2%
COc1cccc(NC(=O)CN2C(=O)NC(C)(CC(C)C)C2=O)c1 (configuration not stated),0,52*,2,1,-10,-2,-1%
COc1ccc(NC(=O)C2=C(C)Nc3nc(SCc4ccccc4)nn3C2c2cc(OC)ccc2OC)cc1 (configuration not stated),0,0,6,3,-4,x,x
CCCC(=O)NC1C2CC3CC(C2)CC1C3 (configuration not stated),1,51*,-8,1,1,-1,0%
O=C(CSC(=S)N1CCCCC1)N1N=CCC1c1ccccc1 (configuration not stated),0,53*,x,-2,2,4,1%
O=C(CSc1ccc(-c2cccnc2)nn1)N1CCCc2ccccc21,0,41*,9,-2,-4,-7,0%
NC(=O)CC(NC(=O)Cc1ccc(Br)cc1)c1ccc(N2CCC(Br)CC2)c([N+](=O)[O-])c1 (configuration not stated),0,52*,15,2,-1,-13,-1%
COc1cc2[nH]c(C(=O)NCCc3ccccc3)cc2c(OC)c1OC,0,-4,-2,1,-5,x,x
O=C(CN1CCC(C(=O)c2ccc3c(c2)OCCO3)CC1)Nc1ccccc1F,0,48*,-17,-1,-5,-9,1%
O=C(CSc1nnc(-c2ccccc2)c(-c2ccccc2)n1)NCc1ccco1,0,61*,8,0,-3,-13,2%
Cc1cc(C)cc(OC(=O)c2snnc2C)c1,0,1,-5,2,0,x,x
CCOc1ccccc1CNS(=O)(=O)c1cnc(N)nc1,0,1,-10,2,-5,x,x
COc1ccc(NC(=O)c2ccc3c(c2)N(Cc2cccc(Cl)c2)C(=O)c2ccccc2S3(=O)=O)cc1Cl,0,-2,-10,6,-2,x,x
CC(C(=O)Nc1ccc(F)c(F)c1F)N(C)CCOc1ccccc1 (configuration not stated),0,46*,-17,1,-11,-8,1%
NCC1CC2c3ccccc3C1c1ccccc12 (configuration not stated),1,6,1,18,12,x,x
COc1cc(S(=O)(=O)n2c(C)nc3ccccc32)ccc1F,0,0,-9,0,-6,x,x
OCCNc1c2ccccc2nc2ccccc12,2,7,7,0,-5,x,x
COC(=O)C1=C(C)N(Cc2ccccc2)C(=S)N[C@H]1c1ccccc1,2,-1,3,3,-6,x,x
Cc1ccn2c(=O)c(C(=O)NCCc3ccccc3)c(O)nc2c1,0,1,-6,-1,2,x,x
COc1ccc(CNCCCSc2nnnn2-c2ccccc2)cc1,0,1,1,23,-1,x,x
O=C(CSc1ccccc1F)NNC(=O)c1ccncc1,0,5,5,1,3,x,x
O=C(O)c1cccc(-c2ccc(/C=c3/sc4nc5ccccc5n4c3=O)o2)c1,30,-5,-18,39*,-10,-7,u
SMILES,TRHR agonist-1,TRHR enhancer-1,D1 antag,D1 ag,D1 PAM,TRHR enhancer-2,TRHR agonist-2
CN1CCN(C(=O)C2CCCN(S(=O)(=O)c3ccc(Br)cc3)C2)CC1 (configuration not stated),1,7,15,4,3,x,x
CCCCNC(=O)c1cc(-c2ccc(F)cc2)on1,0,41*,-5,1,-3,-2,6%
Cc1ccccc1OCCCCCNCCO,1,5,-6,4,-3,x,x
CC(C)(C)C(=O)Nc1c(C(=O)N2CCN(c3ccc(F)cc3)CC2)oc2ccccc12,0,-3,-2,2,-8,x,x
COC(=O)Cc1c(O)ccn(CCc2ccccc2)c1=O,2,51*,1,2,15,2,5%
COc1ccc(C)cc1NC(=O)C(OC(=O)c1cnccn1)c1ccccc1 (configuration not stated),0,5,7,1,-4,x,x
COc1cc(/C=C/c2nc3ccccc3s2)cc(OC)c1O,32*,4,-19,10,-5,2,u
CCc1nc(SC)[nH]c(=O)c1C,-1,43*,26,1,-1,-1,0%
CC(=O)c1cc2c(ccc3ccccc32)oc1=O,0,7,-9,4,-2,x,x
N#C/C(=C\c1ccc(-c2ccc(F)cc2)o1)C(=O)Nc1nc(-c2cccs2)cs1,1,15,13,14,-3,x,x
CCOC(=O)C(Cc1ccccc1)NC(=O)CCc1nnc2ccc(N3CCCC3)nn12 (configuration not stated),0,-5,-3,1,1,x,x
CC(C(=O)N1CC2(C)CC1CC(C)(C)C2)N1C(=O)c2ccccc2C1=O (configuration not stated),0,46*,0,2,-6,-12,1%
Cc1cccc(-n2c(N)cc(=O)nc2SCC(=O)Nc2ccccc2)c1,1,45*,10,3,9,-5,u
CCc1ccccc1NC(=O)CN(C)C(=O)Cn1ncc(Cl)c(Cl)c1=O,0,49*,-1,2,-5,-2,1%
C=CCN(Cc1cn(C)nc1-c1cccc(Cl)c1)C1CCS(=O)(=O)C1 (configuration not stated),0,46*,1,0,-2,-3,0%
COc1cc(C#N)c(NC(=O)CN2CCC(C(N)=O)CC2)cc1OC,0,61*,-1,6,5,-5,6%
Cn1ncc(C(=O)N2CCN(c3ccc(F)cc3)CC2)c1C1CCN(C(=O)OC(C)(C)C)CC1,-1,4,-18,0,-2,x,x
N#Cc1cc(-c2ccccc2)nc(NN)n1,0,48*,-12,3,-3,-16,-1%

# High-throughput results deposited in PubChem BioAssay by National Center for Advancing Translational Sciences (NCATS).
